From PubChem
Sampled rows, rich in hits. Any-hit rate of the full collection: about 8%.
TSHR antag – Antagonists of the Thyroid Stimulating Hormone Receptor: HTS campaign; TSHR-expressing cells, TSH-stimulated cAMP HTRF, 2 h; hits give low values; activity change, negative = inhibition, % at 11.5 µM; 330,000 compounds, 0.2% hits; AID 504810, 2011;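 active means activity change below a set negative limit, meaning inhibition stronger than a set level, cut at about -70% in these data; inconclusive means activity change between two set negative limits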
Target sequence (P16473 whole entry, looked up): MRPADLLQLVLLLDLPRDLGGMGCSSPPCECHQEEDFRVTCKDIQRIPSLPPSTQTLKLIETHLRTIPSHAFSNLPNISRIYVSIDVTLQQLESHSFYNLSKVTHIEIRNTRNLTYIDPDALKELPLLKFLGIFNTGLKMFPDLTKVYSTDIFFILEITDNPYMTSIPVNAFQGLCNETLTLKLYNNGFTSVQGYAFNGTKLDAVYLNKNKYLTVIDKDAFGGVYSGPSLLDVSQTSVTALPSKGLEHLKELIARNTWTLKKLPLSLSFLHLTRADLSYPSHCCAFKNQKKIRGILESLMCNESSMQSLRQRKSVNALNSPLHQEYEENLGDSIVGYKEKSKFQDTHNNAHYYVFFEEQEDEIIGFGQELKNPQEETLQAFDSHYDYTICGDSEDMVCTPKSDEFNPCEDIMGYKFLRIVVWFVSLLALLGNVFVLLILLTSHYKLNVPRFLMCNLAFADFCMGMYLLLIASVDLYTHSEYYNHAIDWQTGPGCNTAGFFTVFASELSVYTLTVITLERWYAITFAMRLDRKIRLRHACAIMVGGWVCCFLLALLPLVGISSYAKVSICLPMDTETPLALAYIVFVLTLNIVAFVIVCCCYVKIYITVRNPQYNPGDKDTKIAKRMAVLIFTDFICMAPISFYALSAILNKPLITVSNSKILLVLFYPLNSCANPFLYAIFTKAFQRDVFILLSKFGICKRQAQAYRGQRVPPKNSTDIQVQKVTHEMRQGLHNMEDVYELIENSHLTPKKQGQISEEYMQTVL
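Inhibition of cAMP made by TSHR-expressing cells under TSH stimulation (4nM final, EC80; 2 h, 37 deg C) is quantified with a one-step lysis HTRF kit, anti-cAMP cryptate versus cAMP-d2.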
ELG1 DNA repair – qHTS screen for small molecules that inhibit ELG1-dependent DNA repair in human embryonic kidney (HEK293T) cells expressing luciferase-tagged ELG1; HEK293T ELG1-luciferase reporter, luminescence, 16 h; DNA damage induced by 5-fluorouridine; Potency, µM (highest dose often 46.1 µM), actives largely listed as inhibitors; 330,000 compounds, 2.3% hits; AID 504467, 2011; further: nearly all actives have a fitted effect of over 55% in size
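HEK293T cells expressing luciferase-tagged ELG1 (2,000/well) received 5-Fluorouridine plus compound or DMSO for 16 hr at 37 °C. Luciferase was read by ONE-Glo luminescence after 30 min at room temperature.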
RORgamma inh – qHTS for inhibitors of ROR gamma transcriptional activity. Drosophila S2 Gal4-RORgamma UAS-luciferase reporter, 20 h. 310,000 compounds, 5.4% hits. Potency, µM (series often up to 53.6 µM), actives largely listed as inhibitors. AID 2551, 2010. Nuclear receptor ROR-gamma (Mus musculus), P51450; further: nearly all actives have a fitted effect of over 60% in size
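In this cell-based reporter format, copper sulfate (700 uM final) drives Gal4–ROR gamma fusion expression from a metallothionein promoter in Drosophila Schneider cells; compounds preincubated 1 hr, reporter read after 20 hr at ambient temperature.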
VP16 counter – VP16 counterscreen qHTS for inhibitors of ROR gamma transcriptional activity. Drosophila S2 Gal4-VP16 UAS-luciferase, luminescence, 20 h. Potency, µM (titrated, usually from 53.6 µM), actives largely listed as inhibitors. 310,000 compounds, 3.5% hits. AID 2546, 2010;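 further: Gal4-VP16 expression switched on by copper sulfate through the metallothionein promoter; nearly all actives have a fitted effect of over 50% in size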
Coupling enz – qHTS Assay for Inhibitors of Fructose-1,6-bisphosphate Aldolase from Giardia Lamblia: Coupling assay counterscreen; coupling enzyme system counterscreen, AmpLite Red fluorescence; activity change, negative = inhibition, % at 58.2 µM, hits read low; 290,000 compounds, 0.67% hits; AID 2472, 2010; in the data active means activity change below about -30%
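Coupling enzymes only (glyceraldehyde-3-phosphate) + compound, at 57.5 uM final, 10 min RT; add substrate/coupling/AmpLite Red mix, 20 min RT; fluorescence ex 525/em 598 nm. Actives flag coupling-system interference.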
A number is an active result; [ ] = dose if it differs, or a comment. Unless noted, the call rests on the fitted dose curve; in most records, active means well fitted curve in the direction sought with a large enough effect; inconclusive means small, poorly fitted or top-dose-only effect, or another doubt; inactive means no such curve, though single readings can be large; an effect the other way counts as inactive or inconclusive.

Screening O=C(O)CCCCCNC(=O)Nc1ccc2c(c1)OCCO2 returned TSHR antag inactive, ELG1 DNA repair inconclusive, RORgamma inh inactive, VP16 counter inactive and Coupling enz inactive.
For C=CCC[C@@H](Cc1ccc(F)cc1)C(=O)OC[C@H](C)NC(=O)[C@H](CC=C)CC(=O)N(CCO)Cc1ccccc1 the results were TSHR antag inactive and ELG1 DNA repair 26µM.
Screening O=C(CNC(=O)c1ccc(Br)o1)Nc1cccc(S(=O)(=O)N2CCOCC2)c1 returned TSHR antag inactive and ELG1 DNA repair inactive.
For CSc1ccc(NC(=O)N2CC=C(n3c(=O)[nH]c4ccccc43)CC2)cc1 the results were TSHR antag inactive, ELG1 DNA repair 23µM, RORgamma inh inactive, VP16 counter inactive and Coupling enz inactive.
For Cc1ccc(NC(=S)NC(=O)C2CCCC2)cc1C the results were TSHR antag inactive, ELG1 DNA repair inconclusive, RORgamma inh 3.5µM and VP16 counter 4.5µM.
Screening CC(=O)c1cccc(NC(=O)C(C)OC(=O)CCN=C2NS(=O)(=O)c3ccccc32)c1 (stereo not given) returned TSHR antag inactive and ELG1 DNA repair inactive.
`COC(=O)N1C2=C(c3ccccc3[C@@H]1CC(=O)Nc1ccc(Br)cc1)[C@@H]1C(=O)N(c3ccccc3)C(=O)[C@@H]1[C@H](C)C2` gave Coupling enz inactive.
`COc1ccc(C(=O)O/N=C(\N)Cc2ccc(Cl)cc2)cc1OC` gave TSHR antag inactive, ELG1 DNA repair inconclusive, RORgamma inh inconclusive, VP16 counter 16µM and Coupling enz inactive.
For CC(C)CC(COCc1ccc(Cl)cc1)N1CCN(C(=O)c2ccc(Cl)cc2Cl)CCC1=O (stereo not given) the results were TSHR antag inactive, ELG1 DNA repair 23µM, RORgamma inh inconclusive, VP16 counter inconclusive and Coupling enz inactive.
CCCC(C)NC(=O)CN1C(=O)c2cccc3cccc1c23 (stereo not given) was read as TSHR antag inactive, ELG1 DNA repair inactive, RORgamma inh inactive[1.91 µM], VP16 counter inactive and Coupling enz inactive.
`O=C(O)c1ccc(/C=N/Nc2ccc(F)cc2F)cc1` gave TSHR antag inactive, ELG1 DNA repair inconclusive, RORgamma inh 12.6µM, VP16 counter inconclusive and Coupling enz inactive.
Screening COc1ccc(C(=O)NC(=S)N(C)C2CCCCC2)cc1 returned TSHR antag inactive, ELG1 DNA repair inconclusive, RORgamma inh 2µM and VP16 counter 4µM.
Screening Cc1ccc(Oc2cc(NC(=O)CCCn3nc([N+](=O)[O-])cc3C)cc([N+](=O)[O-])c2)cc1 returned TSHR antag -70.5, ELG1 DNA repair inconclusive, RORgamma inh inactive[10 µM], VP16 counter inactive and Coupling enz inactive.
Screening Cc1ccc(C(=O)OC/C(O)=C(\C#N)c2nc3ccccc3[nH]2)cc1S(=O)(=O)N1CCOCC1 returned TSHR antag inactive, ELG1 DNA repair inconclusive, RORgamma inh inconclusive, VP16 counter inconclusive and Coupling enz inactive.
Screening CCOc1cc(C(=O)NCc2ccc(-c3nc4ccccc4o3)cc2)cc(OCC)c1OCC returned TSHR antag inactive, ELG1 DNA repair inconclusive, RORgamma inh inactive, VP16 counter inactive and Coupling enz inactive.
`c1ccc(CNc2nc(-c3cccnc3)nc3ccccc23)cc1` gave TSHR antag inactive, ELG1 DNA repair inconclusive, RORgamma inh inactive, VP16 counter inactive and Coupling enz inactive.
COc1ccccc1N(CC(=O)NC1CCCC1)C(=O)c1oc(C(C)(C)C)cc1C was read as TSHR antag inactive, ELG1 DNA repair inconclusive, RORgamma inh 12.6µM, VP16 counter inactive and Coupling enz inactive.
Screening O=C(O)c1ccc(C(=O)C(=O)c2ccccc2)cc1 returned TSHR antag inactive, ELG1 DNA repair inactive, RORgamma inh inactive, VP16 counter inactive and Coupling enz inactive.
For CC(=O)N1CCN(c2ccc(NC(=O)c3ccc([N+](=O)[O-])o3)cc2Cl)CC1 the results were TSHR antag inactive, ELG1 DNA repair 18.3µM, RORgamma inh inactive, VP16 counter inconclusive and Coupling enz inactive.
`C=CCC(C)(O)C(=O)OCC` (stereo not given) gave RORgamma inh inactive, VP16 counter inactive and Coupling enz inactive.
